PubChem BioAssay AID434973 (Sanford-Burnham Center for Chemical Genomics, 2010)
The whole screen tested about 330,000 compounds, of which about 4,900 (1.5%) were called active.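 How the source made its calls: active means inhibition above about 50% at the single test dose (limit read from the data); inactive means the rest.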 The list comes from a sample in which actives are over-represented; it also holds similar structures and randomly drawn compounds.

These compounds were tested against Sentrin-specific protease 7 (Homo sapiens) (UniProt Q9BQF6) (assay: blockers of human SENP7 peptidase activity – biochemical, luminescence, uHTS, primary screen (AID 434973;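 further: plate controls were DMSO with enzyme for no effect and no enzyme buffer wells for full effect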)). Details: recombinant SENP7, Z-RLRGG-aminoluciferin luminescence, 40 min; at 5 µM; stronger effect = higher value.

SMILES | inhibition
Cc1noc(C)c1C(=O)NC(C)c1ccc2c(c1)OCO2 (configuration not stated) | 1.47% (inactive)
Cc1nonc1NC(=O)c1oc2ccccc2c1C | -17.1% (inactive)
O=c1c(-c2ccccc2)coc2cc(O)ccc12 | 66.2% (active)
O=C(Nc1ccccc1)c1cc2ccccc2[nH]1 | 76% (active)
N/C(=N\OC(=O)CCC1CCCCC1)c1ccccn1 | 82% (active)
COc1ccc(NC(=O)c2sccc2SCC#N)cc1 | 7.98% (inactive)
Cn1c(Nc2cccc(Cl)c2)nc2ccccc21 | 4.17% (inactive)
CSc1nsc(NC(=O)Nc2ccccc2)n1 | 34.9% (inactive)
CCn1nccc1C(=O)Nc1ccc(S(=O)(=O)NC23CC4CC(CC(C4)C2)C3)cc1 | -4.42% (inactive)
O=C(CCn1ccc([N+](=O)[O-])n1)Nc1nccs1 | 0.106% (inactive)
CN(CC(=O)Nc1ccc(Cl)cc1)CC(=O)Nc1cccc2ccccc12 | -3.2% (inactive)
Cc1nc2ccccc2c(-c2ccccc2)c1C(=O)c1ccccc1 | -0.427% (inactive)
COC(=O)c1ccc(NC(=O)Nc2ccc(C)cc2)cc1 | -0.387% (inactive)
COc1ccc(C(=O)NC2=NCCS2)c(OC)c1 | 24.6% (inactive)
COc1ccc(C/C(C)=N/NC(=O)c2cc(C)oc2C)cc1 | -5.26% (inactive)
COc1ccc(OCC(=O)Nc2ccc(NC(=O)c3ccco3)c(C)c2)cc1 | -4.14% (inactive)
CC(C)Oc1ccc(Oc2ccc(C(F)(F)F)cn2)cc1 | -3.04% (inactive)
COc1ccc(Nc2nc(-c3ccccc3)cs2)cc1 | 95.8% (active)
O=c1[nH]c(CN2CCOCC2)nc2cc(Cl)ccc12 | 10.2% (inactive)
COc1ccc(N2CCN(C(=O)c3cn(C)c4ccc(S(=O)(=O)N5CCOCC5)cc4c3=O)CC2)cc1 | 8.09% (inactive)
CCOc1cc(/C=N/NC(=O)c2cc(-c3ccccc3)nc3ccccc23)ccc1O | -1.26% (inactive)
Cc1nc2ccc(C(=O)N/N=C/c3ccc(O)cc3)cc2[nH]1 | 0.319% (inactive)
CCc1nnc(NC(=O)CSCc2cc(=O)n3cc(C)sc3n2)s1 | -0.123% (inactive)
Cc1ccccc1N/N=C/c1ccc(N2CCOCC2)cc1 | -3.84% (inactive)
COCC1CCN(C(=O)C2CCC(=O)N(Cc3cccc(C(F)(F)F)c3)C2)CC1 (configuration not stated) | 9.9% (inactive)

SMILES | inhibition
O=C(COC(=O)c1ccco1)NCc1ccc(Cl)cc1 | -0.452% (inactive)
CCN(CC)C(=O)CSc1ncnc2c1cnn2-c1ccccc1 | 2.6% (inactive)
COc1cccc(C(=O)Nc2nc3ccc(S(C)(=O)=O)cc3s2)c1 | 91.1% (active)
Cc1c(Cl)c([N+](=O)[O-])nn1Cc1ccc(C(=O)N/N=C\c2cc(Cl)ccc2O)o1 | 10.1% (inactive)
CCC(=O)Nc1ccc(C(=O)Nc2cccc(OC)c2)cc1 | 56.2% (active)
COc1ccc(CCNC(=O)C(=O)NCC2CCNCC2)cc1OC | 2.84% (inactive)
CS(=O)(=O)n1nc(-c2ccco2)nc1N | 3.45% (inactive)
O=C(CCS(=O)(=O)c1ccccc1Cl)Nc1ccc(S(=O)(=O)Nc2ncccn2)cc1 | 5.16% (inactive)
O=[N+]([O-])c1c(NCCO)cc(Sc2nc3ccccc3s2)c2nonc12 | 79.2% (active)
CC1CC(C)CN(CCC(=O)Nc2ccc3c(c2)CCC3)C1 (configuration not stated) | 5.5% (inactive)
O=C(OCc1ccccc1F)c1ccc2c(c1)OCCO2 | 84.2% (active)
Cc1ccc(Nc2nc(Cl)c(C=O)s2)cc1 | 52.6% (active)
COc1ccc(N2CCN(C(=O)c3ccc4c(Cl)c5c(nc4c3)CCCC5)CC2)cc1 | -4.91% (inactive)
Cc1ccc(/C=N/NC(=O)c2cc3ccccc3cc2O)o1 | 19% (inactive)
Cc1nc2nc(C)c(NS(=O)(=O)c3ccc(C(C)(C)C)cc3)c(=O)n2[nH]1 | -0.191% (inactive)
Cc1ccc2nc(N3CCN(C(=O)c4ccco4)CC3)sc2c1 | -7.97% (inactive)
O=C(Cn1c(COc2ccccc2)nc2ccccc21)Nc1cc(Cl)c(Cl)cc1Cl | -0.0494% (inactive)
C/C(=N\NC(=O)c1ccccc1F)c1ccccn1 | 64.2% (active)
COc1ccccc1OCc1nc2ccccc2s1 | 97.3% (active)
CCCCc1cc(=O)oc2cc(C)cc(OCc3nn[nH]n3)c12 | 1.78% (inactive)
Clc1ccc(-c2nc3ccccn3c2CN2CCSCC2)cc1 | -5.08% (inactive)
Cc1cnc(C(=O)OCC(=O)N2CCc3ccccc32)cn1 | -1.46% (inactive)
CCCn1c(CCNc2nc(-c3ccc(OC)cc3)cs2)nc2ccccc21 | 0.961% (inactive)
Cc1c(Cl)c([N+](=O)[O-])nn1CCCC(=O)NC(C)c1ccccc1 (configuration not stated) | -0.959% (inactive)
Cc1ccc2cc3cc(C(=O)N4CCCCCC4)oc3nc2c1 | 55.3% (active)

SMILES | inhibition
Cc1ccc(C(=O)NCC(=O)O)s1 | -11.9% (inactive)
Clc1ccc(-c2csc(-c3ccncc3)n2)cc1 | -6.3% (inactive)
Cc1nc2nc(CSc3nc4ccccc4s3)cc(=O)n2[nH]1 | -13.3% (inactive)
CCN(CC)S(=O)(=O)c1ccc(OC(C)C)c(N)c1 | 2.51% (inactive)
COc1cc(NC(=O)c2cncc(-c3ccc(C#N)cc3)c2)cc(C(=O)Nc2cccc(C(F)(F)F)c2)c1 | -7.54% (inactive)
C[N+](C)(C)CCNC(=O)c1c(O)c2c([nH]c1=O)CCCC2 | 4.83% (inactive)
COc1ccc(C(=O)OCC(=O)c2cc(C)n(CC3CCCO3)c2C)cc1[N+](=O)[O-] (configuration not stated) | -9.42% (inactive)
O=C(Nc1ccc2sc3ccccc3c(=O)c2c1)c1ccccc1Cl | 51.8% (active)
CN(C)c1ccc(/C=C/C(=O)c2ccc(O)cc2)cc1[N+](=O)[O-] | -14.8% (inactive)
CCCC(=O)Nc1nnc(CC(=O)OCC)s1 | -2.16% (inactive)
O=C(Nc1ccccc1)c1ccc2nsnc2c1 | 35.8% (inactive)
CCOC(=O)C(NC(=O)CC(C)C)(Nc1sc2c(c1C(N)=O)CCCC2)C(F)(F)F (configuration not stated) | -5.57% (inactive)
O=[N+]([O-])c1ccc2oc(-c3cccc(O)c3)nc2c1 | 87.7% (active)
COc1cccc(NC(=O)CN(C)C(=O)c2ccccc2CCc2ccccc2)c1 | -9.77% (inactive)
CN(c1ccccc1)S(=O)(=O)c1ccc(Cl)c(C(=O)OCC(=O)N2CCOCC2)c1 | 3.02% (inactive)
COc1ccc(C(CCN(Cc2ccc(OC)c(OC)c2)C(=O)CCl)c2ccccc2)cc1 (configuration not stated) | -4.24% (inactive)
Fc1ccc2nc(N3CCCCC3)sc2c1 | 85.3% (active)
Cc1ccc(NC(=O)CN(C)CC(=O)Nc2cccc(F)c2)cc1[N+](=O)[O-] | -3.97% (inactive)
CCOc1ccc(N2C(=O)/C(=C/c3ccc(C)o3)N(C)C2=S)cc1 | 6.54% (inactive)
CCc1ccc(NC(=O)C(=O)NNC(=O)c2cccs2)cc1 | 51.4% (active)
COc1cc(NC(=O)CCS(=O)(=O)c2ccc3c(c2)oc(=O)n3C)cc(OC)c1 | 1.53% (inactive)
N/C(=N\OC(=O)N1c2ccccc2Sc2ccccc21)c1ccc(Br)cc1 | -8.09% (inactive)
CS(=O)(=O)Nc1cccc(C2=NN(C(=O)c3cccc(F)c3)C(c3cccs3)C2)c1 (configuration not stated) | 6.94% (inactive)
COc1ccc(-c2[nH]nc(-c3ccccc3)c2-c2nc3ccccc3[nH]2)cc1 | 1.53% (inactive)
O=C(c1ccc(F)cc1)n1c(=S)nc2ccccn21 | 96.3% (active)

SMILES | inhibition
Cc1noc(C)c1C(=O)NCCc1ccc(S(N)(=O)=O)cc1 | 10.1% (inactive)
Cc1n[nH]c(=O)c2c(NC(=O)CSc3cc(Cl)ccc3Cl)oc(C)c12 | -0.542% (inactive)
COc1ccc(Br)cc1C(=O)NC(=S)Nc1cc(-c2nc3ccccc3[nH]2)ccc1C | 2.43% (inactive)
CCCCCCc1cc2cc(-c3nnc(-c4ccccc4)o3)c(=O)oc2cc1O | -10.4% (inactive)
CCCCn1nc(C(=O)N2CCc3ccccc32)c2ccccc2c1=O | 2.25% (inactive)
Cc1c(-c2ccccc2)n[nH]c1C(=O)N=Nc1c(O)[nH]c2ccccc12 | 84.6% (active)
COc1cc(C(=O)N2CCN(C)CC2)cc(OC)c1OC | -4.77% (inactive)
O=S(=O)(NCC1CC1)c1ccc(F)c(Cl)c1 | 2.72% (inactive)
CC(=NCc1ccco1)c1c(C(F)(F)F)[nH]n(-c2nc3ccccc3s2)c1=O | 98.9% (active)
C/C(=N\NC(=O)CNC(=O)C(c1ccccc1)c1ccccc1)c1ccc(C)cc1 | -4.66% (inactive)
O=C(OC1CCOC1=O)c1ccc(-c2nc3ccccc3s2)s1 (configuration not stated) | 96.8% (active)
c1ccc(-n2nc3ccccc3n2)cc1 | 1.86% (inactive)
CCC1CCCCN1CCNC(=O)c1[nH]c(C)c(C(C)=O)c1C (configuration not stated) | 0.149% (inactive)
NC1=NN(c2cccc(C(=O)O)c2)C(=O)C1 | 5.47% (inactive)
COC(=O)C(C)N=Cc1ccccc1 (configuration not stated) | -4.82% (inactive)
Cc1ccc(-n2cc3ccc([N+](=O)[O-])cc3n2)cc1 | 87.9% (active)
COC(=O)Cc1csc(/N=C/c2c(O)n(-c3cccc(C(F)(F)F)c3)c(=O)c3ccccc23)n1 | -1.46% (inactive)
S=c1[nH]nc(-c2cc(-c3ccsc3)n[nH]2)n1-c1ccccc1 | 4.56% (inactive)
CCc1ccc(-c2cc(C(=O)NCc3ccco3)c3ccccc3n2)s1 | 6.27% (inactive)
Cc1nn(C(C)(C)C)c(OC(=O)CC(C)C)c1S(=O)(=O)c1ccccc1 | 4.96% (inactive)
CCCc1ccc(OCCNC(=O)c2ccco2)cc1 | -0.541% (inactive)
COc1ccccc1NC(=O)c1ccc2nc(N3C(=O)CCC3=O)sc2c1 | -10.2% (inactive)
